According to PubChem BioAssay (NCATS):
Records with an inconclusive call do not appear. The source made the active and inactive calls. The call rests on the fitted dose curve; in most records, active means well fitted inhibition curve with a large enough effect; inconclusive means small, poorly fitted or top-dose-only effect; inactive means flat fitted curve, though single readings scatter.

What was measured:
Assay in all cases: qHTS profiling for inhibitors of Plasmodium falciparum proliferation (AID 504749); further: nearly all actives have a fitted effect of over 60% in size
Conditions in all cases: P. falciparum in erythrocytes, SYBR Green DNA, 72 h; series mostly up to 12.8 µM
7G8 = test system: 7G8
Method in brief: (§1)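 P. falciparum-infected erythrocytes (0.3% parasitemia, 2.5% hematocrit) incubated with compound 72 h at 37 C, 5% CO2. Parasite DNA detected by SYBR Green after lysis, overnight at room temperature; normalised to 0.29 uM artemisinin and DMSO.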

AA1029 = test system: AA1029
Method in brief: as §1

CP185 = test system: CP185
Method in brief: as §1

CP237 = test system: CP237
Method in brief: as §1

CP252 = test system: CP252
Method in brief: as §1

CP260 = test system: CP260
Method in brief: as §1

CP265 = test system: CP265
Method in brief: as §1

CP266 = test system: CP266
Method in brief: as §1

CP286 = test system: CP286
Method in brief: as §1

CP297 = test system: CP297
Method in brief: as §1

CP329 = test system: CP329
Method in brief: as §1

ECU = test system: ECU
Method in brief: as §1

HB3 = test system: HB3
Method in brief: as §1

ICS = test system: ICS
Method in brief: as §1

P93_24 = test system: P93_24
Method in brief: as §1

PAD = test system: PAD
Method in brief: as §1

TAB165 = test system: TAB165
Method in brief: as §1

CP194 = test system: CP194
Method in brief: as §1

CP201 = test system: CP201
Method in brief: as §1

CP203 = test system: CP203
Method in brief: as §1

Measured: Potency
Potency means the concentration at half of the fitted maximal effect.

C[N+]12CCC(CC1)[C@@H](OC(=O)C(O)(c1ccccc1)c1ccccc1)C2
not listed: CP194 | CP201 | CP203
inactive: all other assays above

C[C@H](N[C@@H](C)COc1ccccc1)[C@H](O)c1ccc(O)cc1
active: CP237 3.55 µM
not listed: CP266 | CP297 | CP203
inactive: all other assays above

CC(C)(C)NC[C@H](O)COc1cccc2c1CCC(=O)N2
inactive: all assays above

NS(=O)(=O)c1cc2c(cc1Cl)N[C@@H](CC1CCCC1)NS2(=O)=O
inactive: all assays above

C=CCN1C(=CCO)[C@H]2C[C@H]3[C@@H]1CC[C@@]31c3ccccc3N3C=C4[C@@H]5N(/C=C/2[C@H]31)c1ccccc1[C@]51CC[C@H]2[C@H]1C[C@@H]4/C(=C/CO)N2CC=C
inactive: all assays above

O=C1O[C@H](CN2CCOCC2)CN1/N=C\c1ccc([N+](=O)[O-])o1
inactive: CP194 | CP201 | CP203 | CP252 | CP266 | CP297 | CP329
active: 7G8 3.55 µM

CC(=O)[C@@]1(O)CC[C@H]2[C@H]3C[C@@H](C)C4=CC(=O)C=C[C@]4(C)[C@@]3(F)[C@@H](O)C[C@]21C
not listed: 7G8 | CP266 | ICS
inactive: all other assays above

CS(=O)(=O)c1ccc([C@H](O)[C@H](CO)NC(=O)C(Cl)Cl)cc1
inactive: 7G8 | CP260 | CP265 | CP266 | HB3 | PAD

COc1ccc(C[C@@](C)(N)C(=O)O)cc1OC
inactive: all assays above

CNC[C@H](O)c1ccc(OC(=O)C(C)(C)C)c(OC(=O)C(C)(C)C)c1
not listed: 7G8 | ICS
inactive: all other assays above

COc1cc(N)c(Cl)cc1C(=O)N[C@H]1CCN(CCCOc2ccc(F)cc2)C[C@H]1OC
active: 7G8 5.01 µM | CP260 3.16 µM | CP265 3.98 µM | CP286 3.55 µM | TAB165 3.55 µM
inactive: CP203 | CP266 | CP297

O=C(NC[C@@H](O)CO)c1c(I)c(C(=O)NC[C@@H](O)CO)c(I)c(N(CCO)C(=O)CO)c1I
not listed: CP266
inactive: all other assays above

CC[C@@H]1OC(=O)[C@H](C)[C@H](O[C@@H]2C[C@](C)(OC)[C@H](O)[C@H](C)O2)[C@H](C)[C@H](O[C@@H]2O[C@@H](C)C[C@@H](N(C)C)[C@@H]2O)[C@](C)(O)C[C@H](C)C(=NOCOCCOC)[C@H](C)[C@H](O)[C@]1(C)O
not listed: CP252 | CP260 | CP266 | CP297
inactive: all other assays above

C[C@@]12CC[C@H]3[C@@H](CCC4=CC(=O)CC[C@]43C)[C@H]1CC[C@H]2C(=O)CO
active: ICS 3.55 µM
not listed: ECU | PAD | TAB165 | CP203
inactive: all other assays above

C=CCOc1ccccc1OC[C@H](O)CNC(C)C
active: CP237 3.16 µM
not listed: CP266 | CP297 | TAB165
inactive: all other assays above

CC[N+](CC)(CC)CC[C@](O)(c1ccccc1)C1CCCCC1
not listed: CP260 | CP286 | HB3 | ICS
inactive: all other assays above

CN1C(=O)C[C@H](c2ccccc2)C1=O
not listed: CP185 | CP237 | CP265
inactive: all other assays above

NC(=O)N[C@H]1NC(=O)NC1=O
inactive: all assays above

CC(=O)OCC(=O)[C@@]1(O)CC[C@@H]2[C@H]3CCC4=CC(=O)C=C[C@]4(C)[C@]3(F)[C@@H](O)C[C@@]21C
inactive: all assays above

NS(=O)(=O)c1cc2c(cc1Cl)N[C@@H](C(Cl)Cl)NS2(=O)=O
inactive: all assays above

CC(=O)O[C@]1(C(C)=O)CC[C@@H]2[C@@H]3C=C(C)C4=CC(=O)CC[C@@]4(C)[C@H]3CC[C@]21C
not listed: 7G8 | ICS
inactive: all other assays above

Cc1cccc(C)c1NC(=O)[C@H](C)N
active: CP297 5.1 µM
not listed: CP266 | CP329 | CP194 | CP201 | CP203
inactive: all other assays above

CC[C@H](CO)NCCN[C@@H](CC)CO
not listed: ECU
inactive: all other assays above

CCCC[C@H](CC)CN1CN(C[C@@H](CC)CCCC)CC(C)(N)C1
active: CP260 3.55 µM | ICS 4.47 µM
not listed: 7G8 | CP237 | CP286
inactive: all other assays above

CCOC(=O)[C@H](CCc1ccccc1)N[C@@H](C)C(=O)N1[C@H](C(=O)O)C[C@H]2CCC[C@@H]21
not listed: CP297 | CP329
inactive: all other assays above

COc1c(O[C@H]2O[C@@H](CO)[C@@H](O)[C@@H](O)[C@@H]2O)cc2c(c1OC)-c1ccc(SC)c(=O)cc1[C@H](NC(C)=O)CC2
not listed: CP260
inactive: all other assays above

CCC(=O)O[C@@H]1[C@H](C)O[C@H](O[C@H]2[C@@H](N(C)C)[C@H](O)[C@@H](O[C@@H]3[C@@H](CC=O)C[C@@H](C)[C@@H](O)/C=C\C=C/C[C@@H](C)OC(=O)C[C@@H](OC(=O)CC)[C@H]3OC)O[C@H]2C)C[C@]1(C)O
inactive: ECU | HB3 | PAD | TAB165

CO[C@H]1[C@@H](OC(N)=O)[C@H](O)[C@@H](Oc2ccc3c(O)c(NC(=O)c4ccc(O)c(CC=C(C)C)c4)c(=O)oc3c2C)OC1(C)C
not listed: CP266 | CP297
inactive: all other assays above

C[C@H]1CC[C@]2(OC1)O[C@@H]1C[C@@H]3[C@@H]4CC[C@H]5C[C@@H](O)CC[C@]5(C)[C@@H]4CC(=O)[C@@]3(C)[C@H]1[C@@H]2C
inactive: all assays above

CC(=O)OCC(=O)[C@@]1(O)[C@H](C)C[C@@H]2[C@H]3CCC4=CC(=O)C=C[C@]4(C)[C@]3(F)[C@@H](O)C[C@@]21C
inactive: all assays above

Cc1ccc(S(=O)(=O)NC(=O)NN2C[C@H]3CCC[C@@H]3C2)cc1
inactive: all assays above

NC(=O)c1cc[n+](CC2=C(C(=O)[O-])N3C(=O)[C@@H](NC(=O)Cc4cccs4)[C@@H]3SC2)cc1
not listed: 7G8 | CP203
inactive: all other assays above

CC1(C)O[C@@H]2C[C@H]3[C@H]4C[C@H](F)C5=CC(=O)CC[C@]5(C)[C@@H]4[C@H](O)C[C@]3(C)[C@]2(C(=O)CO)O1
not listed: 7G8
inactive: all other assays above

C[C@H](Oc1ccccc1)C(=O)N[C@@H]1C(=O)N2[C@@H]1SC(C)(C)[C@@H]2C(=O)O
inactive: all assays above

CC(C)NC[C@H]1CCc2cc(CO)c([N+](=O)[O-])cc2N1
inactive: all assays above

CN(C)CCn1nnnc1SCC1=C(C(=O)O)N2C(=O)[C@@H](NC(=O)Cc3csc(N)n3)[C@@H]2SC1
active: 7G8 3.55 µM | ICS 2.51 µM
not listed: CP260 | CP265 | ECU | HB3 | P93_24 | PAD | TAB165
inactive: all other assays above

COc1cc2nc(N3CCN(C(=O)[C@@H]4CCCO4)CC3)nc(N)c2cc1OC
not listed: CP266
inactive: all other assays above

OCCN1CCN(CCC=C2c3ccccc3Sc3ccc(Cl)cc32)CC1
inactive: CP203 | CP266 | CP297
active: 7G8 3.16 µM | CP286 3.55 µM | ICS 4.47 µM

CN1CCN([C@@H](c2ccccc2)c2ccc(Cl)cc2)CC1
inactive: CP185 | CP237 | CP252 | CP260 | CP266 | CP286 | CP297 | CP329 | ECU | HB3
active: 7G8 3.16 µM | ICS 3.16 µM

NCc1ccccc1CC(=O)N[C@@H]1C(=O)N2C(C(=O)O)=C(CSc3nnnn3CC(=O)O)CS[C@@H]12
inactive: all assays above

CCC(=O)O[C@@]1(C(=O)SCF)[C@@H](C)C[C@H]2[C@@H]3C[C@@H](F)C4=CC(=O)C=C[C@@]4(C)[C@]3(F)[C@@H](O)C[C@]21C
active: 7G8 2.82 µM | ICS 2.51 µM | P93_24 3.55 µM | TAB165 3.16 µM
inactive: CP194 | CP201 | CP203 | CP266 | CP286 | CP297 | CP329

Clc1ccc([C@H](Cn2ccnc2)OCc2csc3c(Cl)cccc23)c(Cl)c1
active: 7G8 1.41 µM | CP203 5.73 µM | CP237 3.16 µM | CP297 6.42 µM | ECU 3.98 µM | ICS 2 µM | P93_24 2 µM | PAD 3.55 µM | TAB165 2.24 µM
inactive: CP266

NC(=O)c1ccc[n+]([C@@H]2O[C@H](COP(=O)([O-])OP(=O)(O)OC[C@H]3O[C@@H](n4cnc5c(N)ncnc54)[C@@H](O)[C@@H]3O)[C@@H](O)[C@@H]2O)c1
inactive: all assays above

CC[C@H](Cc1c(I)cc(I)c(N)c1I)C(=O)O
inactive: all assays above

CN(C/C=C\c1ccccc1)Cc1cccc2ccccc12
active: ICS 11.2 µM
not listed: 7G8 | CP286 | CP297 | CP194
inactive: all other assays above

C=CC1=C(C(=O)O)N2C(=O)[C@@H](NC(=O)/C(=N\OCC(=O)O)c3csc(N)n3)[C@@H]2SC1
inactive: all assays above

NS(=O)(=O)c1cc2c(cc1C(F)(F)F)N[C@H](Cc1ccccc1)NS2(=O)=O
inactive: all assays above
